In PubChem BioAssay AID1508600 (Functional Genomics Laboratory (NCATS/FGL), 2020):
The campaign covered roughly 53,000 sequences. About 3,700 (7%) were called active. This is one part of a sample in which actives are shown more often than they occur. A number with no mark means an inactive call.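 Rule for the calls: active = gene knockdowns whose robust z-score for IL-1 alpha signal is at least 2 or at most -2, so actives lie on both sides; inactive = the rest.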

Experiment: Components of the Cytosolic LPS Sensing Pathway: Gene Identification via Genome-wide siRNA Screen;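 note: robust z of the log signal after scaling to non-targeting control siRNA wells of the plate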
Settings: RAW264.7 macrophages, IL-1a HTRF, actives lie on both sides, screened at 100 nM (by protocol), cells primed 5 h with Pam3CSK4 first
Outline: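 Mouse macrophage line RAW264.7 is transfected with siRNA (100 nM final), grown 48h, primed with TLR ligand Pam3CSK4 5 h and given intracellular LipidA 24 h. IL-1a in supernatant is read by HTRF and viability by luminescence.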
CGAAUGUCCUGGAAGCAAATT against Olfr142 showed a z-score of -0.0904.
With GGGAACAAGACAACACAGCTT against Adam11 the z-score was 2.03 (active).
In the case of GGUAAUUUAAUGACACAUGTT against A130079P16Rik, the z-score is reported as 2.35 (active).
GGCAGUGCUGGCAACAAAUTT against Hsd3b5 showed a z-score of -0.884.
CGUUUCCUGCUCAAAUCCUTT against Abhd2 showed a z-score of -1.17.
GGUGAGAAGACCAUUGAUUTT against Insr gave a z-score of 0.459.
“CCACCCUGUGAAAAAGUCATT against Ccr3” showed a z-score of -1.08.
With “CCAUAAGCGAAAUGCCUUCTT against Areg” the z-score was 0.201.
With GGGUUCAAGAGAUGAUAUUTT against Usp11 the z-score was 0.245.
GGCGAUACUUGGAAAAAUCTT against Nln showed a z-score of -0.508.
Sequence GGUAUAAGGUCAUAGAAUUTT against E230016K23Rik has a z-score of 0.429.
Work on GGCAACAACAUACCUAAUATT against Rmdn1 yielded a z-score of -0.756.
In the case of “GCUGUUGCUGGCUAUUCUGTT against Eef2kmt”, the z-score is reported as -2.3 (active).
Sequence GACUUACUUGCAUCACUGATT against Vmn1r4 has a z-score of -0.732.
With GGAUAUCAGGGUUGUUAAGTT against Txnl4b the z-score was 0.952.
GGAGAGCGAAGAAAAAAUGTT against Birc2 gave a z-score of -0.852.
Sequence GGAAAUAUUGAUGCUGCUGTT against Ttc39a has a z-score of 1.09.
With CCAGAGUUCUGGGAUUCCATT against Cyp2c66 the z-score was -0.948.
For GGCGUGUAUGUCAAAAAUATT against Grip1, the z-score was -0.201.
With GGGUAUUCUGUGUGUUACUTT against Hsd3b1 the z-score was 2.06 (active).
CCAUAUGGCUUGUGGCAGATT against Scn1b gave a z-score of -0.245.
In the case of GGUAUGAAACCGUAUAAAUTT against Zfp60, the z-score is reported as 0.00529.
Sequence GGAAAACCAACAAAGCAAATT against Pde10a has a z-score of -0.692.
With GGUCUAGAGCAAUUCCAUATT against Olfr656 the z-score was 1.51.
With GGCAGAAGCCGUUAGAGAUTT against Cep295nl the z-score was 0.35.
For GGAAUCUGCUAUGCUUAAATT against Rdh16f2, the z-score was -1.84.
GGAUACUGCCAUUCAUAGGTT against Cstdc2 showed a z-score of -0.182.
GGAAGUAACCACAUCCUAUTT against Epn2 showed a z-score of -0.628.
For GGAAAUACGGCAGAACCCUTT against Kcnk9, the z-score was -2.54 (active).
For GGACGGCAGAAAGCAUUUATT against Olfr317, the z-score was 0.693.
With GGGCUUUGGAUGAACUGCATT against Cldn17 the z-score was -0.0702.
For CCUGUAAGGUCUCUAGCAUTT against Exosc1, the z-score was 1.53.
Sequence CGCAGCAGGAAUCAGGAAUTT against Tsr1 has a z-score of 0.222.
GGUUUUGAAAUUCCAGAAUTT against Nol9 gave a z-score of -0.22.
Work on GGACGAUUCUUUUAUUUGATT against Fam78b yielded a z-score of -1.22.
In the case of GGUAUGGAUCAAGGUUCUUTT against Gja6, the z-score is reported as 3.21 (active).
GGAGCUGAGGAAUUGAUCCTT against Pudp gave a z-score of -1.97.
In the case of GGAAAAAGACUUCUAUCACTT against Ly6g6g, the z-score is reported as -2.03 (active).
For GGAUUUCAAACACGUCUUUTT against Asic5, the z-score was 0.222.
Sequence GGAAAAAAUCAAGAGUGAATT against Fam50a has a z-score of -0.157.
GGAAAAACAUGCCAAAAAATT against Mettl15 showed a z-score of -0.222.
With CCUACUCAAGAAGCUCAGUTT against Hpse the z-score was -2.47 (active).
With GCUUCAACCCGGUCACACUTT against Kif6 the z-score was 2.81 (active).
For GGAGGUAUACAGUAAGGAGTT against Fbxo32, the z-score was 0.542.
GGUUAUAGAUGUAAAGUCUTT against Isg20l2 gave a z-score of -0.847.
Sequence GGACUGCUGGGAGAACUUUTT against Zcchc3 has a z-score of 0.76.
Work on GGUUGGUCACCUAAUCCAGTT against Aldh2 yielded a z-score of 0.523.
With GGAAAAUUCAGGAAGUUUGTT against Magi3 the z-score was 0.489.
For GCCCUGUGCUUGGCAACAUTT against Ssbp3, the z-score was -2.36 (active).
GGACUUCCCGAACUACAUATT against Zfp52 gave a z-score of 0.0339.
For GGUGGUCACCAAGAAGUUUTT against Prps2, the z-score was 2.52 (active).
Sequence GGAAGUUACAGAUGUGGCUTT against Nog has a z-score of -0.879.
GGGUUGAUUUGGUGUUUUATT against Usp46 showed a z-score of 0.673.
In the case of GGGAAGCCUUUUUUAUCGGTT against V1rb5, the z-score is reported as 0.838.
GCUGAUCCACGACUACUUGTT against Rab10os gave a z-score of 1.24.
In the case of CCCAGAUUACCGUAAGCGATT against Jup, the z-score is reported as 0.264.
With GGCAAGCCAGAGAAACUGATT against Rbm42 the z-score was 6.18 (active).
With GGACAAGGCCAAGCUAUAATT against Cntnap2 the z-score was -1.47.
For GCCCAUUGUUACCUUGUACTT against Klb, the z-score was -2.06 (active).
Work on GGUAACUGGUGUCAUUUAATT against Zfp474 yielded a z-score of 0.619.
In the case of GGGCACCUUAUACCAUAGATT against Bfar, the z-score is reported as 0.345.
In the case of GGCGGAACACAUGACUAGGTT against Ilf3, the z-score is reported as 0.189.
GCUCGUUUGAUGCUGUCUCTT against Prkag1 showed a z-score of -1.17.
Sequence CCAGUUUUCGACACAAUUCTT against Cma1 has a z-score of 0.645.
GCAUCUGCAUUUUUUGCUATT against Prox1 showed a z-score of 1.29.
Work on GGUGGACAGGAGAAAGGAATT against Npy6r yielded a z-score of -0.578.
GGCAUUUUCACAAAAGACUTT against Rab23 showed a z-score of -1.43.
With GCCUGGAAUGCAGAAUCGATT against Vwa2 the z-score was -0.0276.
For GGUCAACCAUUCCUCUUGATT against Ccdc9b, the z-score was 0.409.
With GGUGCUUUGUAAACUGUCUTT against Slc26a11 the z-score was -2.99 (active).
With GGUGGUCUACCAGCAUUUGTT against Pde4dip the z-score was 2.16 (active).
GGCAAAUCUGAACAACAUUTT against Agt showed a z-score of 1.16.
Sequence GCGGCUCAAACUCAUUUUGTT against Gm4841 has a z-score of 1.21.
Work on CGUAGAUGUCCUAGAAUUGTT against Rundc1 yielded a z-score of 1.37.
Sequence GGAAGAACUGAUUGAAGAGTT against Sptlc1 has a z-score of -0.789.
In the case of GGAGGACUCUGCUUCCAUATT against Pwwp3b, the z-score is reported as -0.848.
For GCUACUCAUUUAGCAGAGATT against Olfr76, the z-score was -0.887.
For GCUUAGAAUCUCUGGACAATT against Rnf168, the z-score was 3.21 (active).
With GCUUAAAAGUGAAGUCUUGTT against Tmem203 the z-score was -0.615.
For CGAAAAUCAAGCGGAAUUUTT against Zmiz1, the z-score was 2.49 (active).
GGAAAAAGCUGUGAUACUUTT against Hspbap1 showed a z-score of -0.895.
In the case of CCUUAUAGCAUAAGCUUUATT against Olfr768, the z-score is reported as 2.04 (active).
For GCUGGUGUCUUAUGGCCUATT against 9130008F23Rik, the z-score was -2.02 (active).
Sequence GGAAGUUUCUGGAAACACATT against Mbd3 has a z-score of -0.487.
Work on GGUCAAACAAGAAACAGUUTT against Prdm1 yielded a z-score of 0.417.
GGCCAACUUCCUUUUUAAATT against Tomm40 showed a z-score of -0.0619.
In the case of GGUCCUUUACAUGAACCGCTT against Vps18, the z-score is reported as -0.661.
Work on GGUCUUUGAGUUAAACCAUTT against Cdc7 yielded a z-score of -0.0476.
For GGUUGUGCACAGCAGUGUUTT against Crct1, the z-score was -0.716.
Work on GCACGUACCUGAUAGUCCUTT against Daglb yielded a z-score of -0.976.
GCGCAUGAGUGCAAGGAUUTT against Prdm16 gave a z-score of 0.265.
In the case of CCAAGGGUUGUUAAGUAUUTT against Cdh26, the z-score is reported as 1.08.
CCGAUUGAUAAAGUCACAUTT against Zfat gave a z-score of 0.241.
In the case of GGAGGUUGGGAUGAAUUAUTT against Rab6b, the z-score is reported as 4.26 (active).
Sequence GGCCAGAGACUGCCUGAUUTT against Acaa1b has a z-score of 0.225.
Work on GGAACUUGGGCAUUCCAGATT against Adck2 yielded a z-score of -0.676.
For GGAUUUAUCCUGGUGACUUTT against Cox20, the z-score was 2.49 (active).
For GCAAAUCGACCACUUUCCGTT against Cacng2, the z-score was 4 (active).
With GCUCAUGUCAGGAGAGAGUTT against Ocel1 the z-score was -2.41 (active).
GGAGCUUCGAAAAAAGUUGTT against Pex16 showed a z-score of 0.329.
In the case of GGACUUGGAGAGCAAAAGCTT against Ano2, the z-score is reported as -2.14 (active).
GGUCUGGAAAACCAGCUUATT against D630039A03Rik gave a z-score of 1.04.
CCACAUGCCAAAAUAAUACTT against Oxr1 gave a z-score of -0.771.
Sequence GGAGUGGCUAUGUUUUCGATT against Hrg has a z-score of 0.658.
CCUCAUCCUUAGUUGUUUUTT against Ift88 gave a z-score of -0.15.
In the case of GGUGUUUGAUAGGUAUCUUTT against Ptpa, the z-score is reported as -1.12.
With GCAUUUGAUGAAGACUCGATT against Barx2 the z-score was 0.467.
GGACUCAGAUAUCUUUCAGTT against Adck1 showed a z-score of -0.328.
